Results from PubChem BioAssay AID743103 (Vanderbilt Specialized Chemistry Center, 2013).
The source made the active and inactive calls. How the calls were made is not given here.

Target: Muscarinic acetylcholine receptor M3 (Homo sapiens) (UniProt P20309)
Experiment: off-target M3 muscarinic calcium response – cell-based, CHO-K1 hM3, Fluo-4 calcium flux, ACh EC20, counter-screen for M5 NAM project (AID 743103)
Conditions: series mostly up to 30 µM; % of max ACh response: at the top concentration

Structure (SMILES)	% of max ACh response
O=C(c1ccc(F)cc1)N1CCN2C(=O)c3ccccc3C12c1ccccc1 (stereo not given)	73.3 (inactive)
O=C(c1ccc(F)c(F)c1)N1CCN2C(=O)c3ccccc3[C@@]12c1ccc(Cl)cc1	53.5 (inactive)
O=C(c1ccc(F)c(F)c1)N1CCN2C(=O)c3ccccc3C12c1ccccc1 (stereo not given)	80.1 (inactive)
O=C(c1ccc(F)c(F)c1)N1CCN2C(=O)c3ccccc3C12c1ccc(Cl)cc1 (stereo not given)	75.5 (inactive)
O=C(c1cc(F)cc(F)c1)N1CCN2C(=O)c3ccccc3C12c1ccc(Cl)cc1 (stereo not given)	81.5 (inactive)
